Source: PubChem BioAssay
CSC inhib: cancer stem cell inhibition; inhibition, % at 7.5 µM; 300,000 tested, 1.1% active; cancer stem cell-like cells viability, luminescence; AID 2717; in the data active = inhibition above about 75%; tested in HMLE shEcad cells
KLF5 inhibitor: kruppel-like factor 5 inhibition; AID 1700; inhibition, % at 5 µM; DLD-1 KLF5 promoter-luciferase reporter, luminescence; 290,000 tested, 0.23% active;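 active = inhibition above a per-plate limit of that plate's mean compound inhibition plus 3 SD, cut at about 60% in these data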;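 also: 0% = DMSO wells and 100% = LY294002 at 200 µM; higher means less KLF5 promoter-driven luciferase light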
aSyn 5UTR inh: MLPCN primary screen, SNCA 5' untranslated region; 300,000 tested, 0.82% active; alpha-synuclein 5'UTR reporter, inhibitor activity; inhibition, % (tested at 7.5 µM); in the data active = inhibition above about 60%;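 also: H4 neuroglioblastoma cells stably carrying SNCA 5'UTR luciferase fusion; 0% = DMSO wells and 100% = positive control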
SKKanGAS inh: SKKanGAS growth inhibition; 300,000 tested, 1.3% active; AID 1662; S. pyogenes SKKanGAS, kanamycin growth, BacTiter-Glo, 6 h; inhibition, % at 7.5 µM;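 active = mean replicate score, as percent of positive control median, at least 50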;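 also: strain carries kanamycin resistance gene driven by streptokinase promoter and grows in 40 µg/ml kanamycin; loss of luminescence reflects streptokinase promoter inhibition or plain growth inhibition; 0% = median of DMSO wells and 100% = positive control at its reference dose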
IEC-6 cytotox: IEC-6 cytotoxicity, counter-screen for KLF5 inhibitors | luminescence viability | inhibition, % at 5 µM | 290,000 tested, 0.78% active | AID 1825;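 also: 0% = plate median of test compound wells and 100% = cytotoxic reference compound wells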
IEC-6 tox confirm: IEC-6 cytotoxicity, confirmation assay; shares compounds with IEC-6 cytotox; IEC-6 rat intestinal epithelial viability, luminescence; inhibition, % at 5 µM; 1,900 tested, 63% active;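 also: 0% = vehicle and 100% = reference cytotoxic drug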
Active calls of the source: *; ? = inconclusive; . = no result given. A selection: hits, their analogues and other compounds. The true share with any hit is near 3%. Rule as the data show it, unless noted: active = inhibition above about 22%; inactive = the rest.

SMILES | CSC inhib | KLF5 inhibitor | aSyn 5UTR inh | SKKanGAS inh | IEC-6 cytotox | IEC-6 tox confirm
Cc1cnc(C(=O)OC(C(=O)c2c[nH]c3ccccc23)c2ccccc2)cn1 (stereo not given) | 12.5 | . | 18.1 | 0.9 | . | .
COc1ccc(S(=O)Cc2ccc(C(=O)N3CCN(c4cccc(C)c4C)CC3)o2)cc1 (stereo not given) | 50.3 | 24.6 | 35.8 | 2.2 | 31.9* | 37.4*
CC1CC(C)(C)Nc2ccc(N=O)cc21 (stereo not given) | . | -62.1 | 32.0 | -1.0 | 24.2* | 20.9
C/C(=N\Nc1ccc(C(=O)O)cc1)c1ccc(S(=O)(=O)NCc2ccco2)cc1 | 17.6 | -6.1 | -75.2 | 13.5 | -0.9 | .
Cc1cccc(N2CCN(S(=O)(=O)c3cc(-c4cc(C)no4)ccc3C)CC2C)c1 (stereo not given) | 52.9 | 30.4 | 11.4 | -2.9 | 49.5* | 32.4*
O=C(CCC1CCCN(C(=O)c2ccc3[nH]ccc3c2)C1)N1CCN(c2ccccn2)CC1 (stereo not given) | 13.5 | 11.6 | -14.4 | -0.5 | -2.9 | .
Cc1cc(-c2ccc(C(C)C)c(S(=O)(=O)N3CCN(c4ccccc4)CC3)c2)on1 | -16.6 | 49.7 | ? | 4.7 | 77.6* | 52.8*
NC(=O)c1c(NC(=O)c2ccc([N+](=O)[O-])o2)sc2c1CCCC2 | 7.3 | 23.9 | 95.3* | 10.2 | 100.5* | 38.9*
C1=Nc2c(NCc3ccccc3)ncnc2Oc2ccccc21 | 7.3 | -39.7 | 36.9 | 12.9 | 26.4* | 23.9*
Cc1ccc(-c2csc(NC(=O)c3ccc([N+](=O)[O-])o3)n2)cc1 | 127.2* | -35.0 | -234.1 | 55.3* | 99.7* | 41.6*
O=C(Cc1ccccc1)NCC(=O)Nc1ccccc1Br | -4.3 | -6.3 | -24.9 | 0.6 | -8.1 | .
Cc1[nH]c2ccccc2c1/C=N/Nc1nc(Nc2ccc(F)cc2)nc(N2CCOCC2)n1 | 69.2 | 17.7 | . | 21.1 | 56.0* | 96.2*
Cc1ccc(S(=O)(=O)Nc2ccc3c4c(cccc24)CC3)c(C)c1 | 51.5 | 4.0 | 10.2 | 44.3 | 26.4* | 38.5*
Cc1cccc(NC(=O)c2ccc([N+](=O)[O-])o2)c1C | 27.4 | -16.9 | -48.9 | 5.7 | 34.0* | 23.0*
N#Cc1ccc(S(=O)(=O)NCC(=O)OCC(=O)N2CCCC2=O)cc1 | -9.8 | . | 7.5 | -1.4 | . | .
CCOC(=O)[C@@H]1[C@H]2COc3ccc(Br)cc3[C@@H]2N2C(=O)N(c3ccc(C(F)(F)F)cc3)C(=O)[C@]12C | 15.7 | -0.3 | 11.1 | 5.4 | -0.9 | .
COc1ccc(C(=O)NCCc2nnc3ccc(SCC(=O)Nc4cc(C)on4)nn23)cc1 | -8.3 | -9.6 | 6.6 | 4.7 | 4.1 | .
CCCCN=C1NN=C(c2ccc3c(c2)OCCO3)CS1 | -11.6 | 28.1 | -30.1 | -0.4 | -2.8 | .
COc1cc(C(=O)NC2CCCc3ccccc32)cc(OC)c1C (stereo not given) | -0.6 | -3.5 | 52.2 | 10.8 | 7.7 | .
Cc1ccc(-c2csc3ncnc(Sc4nnc(CN5CCCCCC5=O)o4)c23)cc1 | 81.0* | -11.2 | -44.4 | 13.7 | 36.1* | 30.4*
O=[N+]([O-])c1ccccc1S(=O)(=O)Nc1cccnc1 | -9.8 | -13.1 | -2.8 | -1.2 | -2.6 | .
CC1CCN(Cc2c(C(=O)O)nnn2-c2nonc2N)CC1 | -19.7 | -7.7 | 3.7 | 1.5 | 2.8 | .
CN1C=CC(=C2C(=O)c3ccccc3C2=O)C=C1 | . | -122.2 | 13.7 | 2.3 | 8.9 | .
CN(Cc1nc(-c2ccc(Cl)cc2)no1)C(=O)c1ccc2c(c1)OCO2 | -6.4 | . | 2.3 | -7.7 | . | .
O=C(O)c1cccc2c(/C=N/Nc3ccccn3)c[nH]c12 | -5.8 | -54.2 | -25.9 | -8.3 | 2.8 | .
SMILES | CSC inhib | KLF5 inhibitor | aSyn 5UTR inh | SKKanGAS inh | IEC-6 cytotox | IEC-6 tox confirm
CC(C)c1ccc(NC(=O)Nc2cnccn2)cc1 | 27.7 | -81.8 | -211.5 | 1.6 | 42.0* | 15.3
O=C(N/N=C\c1ccc(-c2ccc([N+](=O)[O-])cc2)o1)c1ccc2c(c1)OCO2 | -1.6 | 11.5 | 3.6 | -4.7 | -4.7 | .
Cc1ccc(NC(=O)/C=C/c2ccco2)nc1 | . | 29.6 | -63.5 | -1.5 | 85.6* | 57.2*
CC1=Nc2cc(C(=O)NCC3CCCO3)ccc2Sc2ccc(Br)cc21 (stereo not given) | 55.6 | 21.7 | -112.9 | 5.9 | 43.3* | 29.0*
Cc1ccc(Nc2nc(N3CCOCC3)nc(N3CCOCC3)n2)cc1C | 46.8 | -5.9 | -1.4 | 7.6 | 84.3* | 88.2*
C(=N\Nc1nc(Nc2ccccc2)nc(N2CCOCC2)n1)/c1c[nH]c2ccccc12 | 31.9 | -34.0 | 4.1 | 10.1 | 85.6* | 97.2*
N=c1ccn2c(n1)OC1C(O)C(CO)OC12 (stereo not given) | 9.7 | 24.3 | 111.7* | 0.3 | 92.3* | 72.3*
O=C(c1ccc(Cl)cc1)C(CN1CCCCC1)c1ccccc1 (stereo not given) | 94.9* | -25.3 | -106.0 | -6.4 | 22.4* | 20.0
O=C(Nc1cc(-c2nc3ncccc3o2)ccc1Cl)c1ccc([N+](=O)[O-])o1 | 68.4 | -27.4 | -199.9 | 15.0 | 93.2* | 30.5*
COc1ccc(/C=N/NC(=O)c2[nH]c3ccc(Cl)cc3c2-c2ccccc2)c(C(=O)O)c1OC | 67.0 | -8.5 | -0.1 | 1.8 | 88.3* | 11.6
CCCCc1nc(SCC(=O)N2CCCCC2)c2c(=O)n(C)c(=O)n(C)c2n1 | -8.9 | . | 9.2 | 3.2 | . | .
Cc1nn(-c2ccccc2)c(N)c1N=Nc1cccnc1 | 26.1 | -27.9 | -47.8 | -10.4 | 7.5 | .
CCCOc1ccccc1C(=O)N(Cc1cccc(Br)c1)C1CCS(=O)(=O)C1 (stereo not given) | 6.8 | -42.2 | 8.4 | 2.7 | -5.8 | .
O=C(NNS(=O)(=O)c1ccccc1F)c1sccc1-n1cccc1 | -14.2 | -14.4 | -22.0 | 3.7 | 5.7 | .
Cc1ccn2c(C(=O)CSc3ccccc3)c(C)nc2c1 | -3.4 | -26.9 | -64.7 | -9.3 | 23.2* | 21.7
CCn1cc2nc(SCC(=O)Nc3ccc(OC)cc3OC)n(Cc3ccc(OC)cc3)c(=O)c2n1 | 53.5 | 56.3 | -6.3 | 4.8 | 61.5* | 41.7*
Cc1ccc(-n2nc3c(N4CCC(C(=O)NCCc5ccccc5C)CC4)nnc(C)c3c2C)cc1 | 83.2* | -2.1 | 71.7* | -0.4 | 22.6* | 34.2*
CC(C)(C)NC(=O)COC(=O)c1ccccc1Nc1ccc(SC(F)F)cc1 | 4.1 | -69.5 | -145.2 | 16.8 | 37.9* | 31.1*
O=C(COC(=O)c1cccnc1Cl)Nc1nc(-c2ccccc2)cs1 | . | -3.4 | -63.0 | 3.7 | 3.7 | .
CC(NC(=S)N1CCN(c2ccccc2)CC1)c1ccccc1 (stereo not given) | 6.1 | -11.2 | 24.8 | -1.0 | -0.9 | .
COc1ccc(NC(=O)/C(C#N)=C/c2ccc(Sc3nncn3C)c([N+](=O)[O-])c2)cc1 | 7.0 | -6.3 | -61.2 | -6.4 | -1.2 | .
Cc1ccc(N(CC(=O)NCc2ccccn2)S(=O)(=O)c2ccccc2)cc1C | 1.4 | 0.7 | 31.2 | 1.8 | 4.3 | .
Cc1cc(-c2ccc(S(=O)(=O)N(C)c3ccc(C)c(C)c3)s2)on1 | 70.6 | 32.2 | -0.1 | 1.6 | 52.8* | 42.2*
O=[N+]([O-])c1c(Nc2cccc(O)c2)cc(Cl)c2nonc12 | 69.3 | 4.1 | 25.0 | ? | 99.5* | 29.0*
CC(=O)N1CC(=O)N=C1SCC(=O)Nc1nc(-c2ccccc2)c(-c2ccccc2)s1 | 33.2 | -7.0 | -40.0 | 6.6 | -0.4 | .
COc1cc2c3c(c1)C(C)=CC(C)(C)N3C(=O)C2=O | 10.9 | -2.9 | -5.0 | -4.5 | 87.4* | 44.0*
CSCCC(NC(=O)c1ccc([N+](=O)[O-])cc1Cl)C(=O)OC(C)C(=O)NCc1ccco1 (stereo not given) | -2.0 | . | 14.3 | 12.3 | . | .
